Sampled rows, rich in hits. Any-hit rate of the full collection: about 7%.
JMJD2A Tudor = inhibitors of human JMJD2A Tudor domain; O75164; AlphaScreen JMJD2A-Tudor / H3K4me3 peptide binding; Potency, µM (doses to about 114 µM), without a hit: at the highest dose activity change, negative = inhibition, actives largely listed as inhibitors; actives 4.4% (n = 390,000); AID 504339; further: potency means the concentration at half of the fitted maximal effect; on the % scale 0 is the no-effect control and ±100 the full control effect; nearly all actives have a fitted effect of over 50% in size
PLK1 PBD inh = inhibitors of human PLK1 polo-box domain binding; Plk1 PBD binding of FITC phosphopeptide, fluorescence polarization; Potency, µM, without a hit: max response, negative = inhibition, hits mostly inhibitors; actives 2.8% (n = 360,000); AID 720504; further: potency means the concentration at half of the fitted maximal effect; series mostly up to about 57 µM; on the % scale 0 is the no-effect control and ±100 the full control effect; nearly all actives have a fitted effect of over 65% in size
HP1b chromo inh = HP1-beta chromodomain-methylated histone interaction inhibition; P83916; Potency, µM (highest dose often 114 µM), for inactives: at the top dose activity change, negative = inhibition, hits mostly inhibitors; AID 540317; AlphaScreen HP1-beta / biotin-H3K9me3 peptide binding; actives 0.56% (n = 390,000); further: potency means the concentration at half of the fitted maximal effect; nearly all actives have a fitted effect of over 70% in size
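Compound inhibition of the preformed complex between 50 nM HP1-beta and 50 nM biotinylated H3K9me3 peptide was read by AlphaScreen. Buffer was PBS pH 7.4 with 0.01% Tween-20. Incubations ran 30 min at room temperature, with 10 ug/mL donor/acceptor beads.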
PI5P4Ka inh = blocks human PI5P4K alpha kinase activity | PI5P4Kalpha enzyme, ADP-Glo luminescence, 60 min; stronger effect = lower value | max response, % | actives 1.2% (n = 330,000) | AID 652105; active means max response of -50% or lower; inconclusive means between -30% and -50%; inactive means -30% or higher; further: value at the top dose of about 77 µM; on the % scale 0 is the no-effect control and ±100 the full control effect
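ADP-Glo luminescence end-point after a 60 min room-temperature kinase reaction. PI5P4Kalpha and substrate in HEPES pH 7.4 buffer with EGTA, 0.1% CHAPS and 5% DMSO; ATP at 5 microM final.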
KAT2A inh = inhibitors of human GCN5L2 histone acetyltransferase; Q92830; GCN5L2 HAT assay, ThioGlo1 CoA-SH fluorescence; Potency, µM (highest dose often 58.9 µM), inactives show at the top dose activity change, negative = inhibition, hits mostly inhibitors; actives 0.21% (n = 390,000); further: potency means the concentration at half of the fitted maximal effect; on the % scale 0 is the no-effect control and ±100 the full control effect
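Titration-based screen in which CoA formation is detected via maleimide probe ThioGlo1 (50uM) turning fluorescent on thiol reaction; substrates H3(1-25) 75uM and acetyl-CoA 70uM, GCN5L2 20nM, 20 min incubation at room temperature.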
BAZ2B block = inhibitors of human BAZ2B bromodomain | actives 4.4% (n = 360,000) | Q9UIF8 | AlphaScreen BAZ2B-H3K14Ac peptide displacement | Potency, µM (top dose mostly 114 µM), inactives show at the top dose activity change, negative = inhibition, most hits filed as inhibitors; further: potency means the concentration at half of the fitted maximal effect; on the % scale 0 is the no-effect control and ±100 the full control effect; nearly all actives have a fitted effect of over 60% in size
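Compounds, titrated to a top concentration of 110 uM, were incubated 30 min at room temperature with preformed BAZ2B/acetyl-K14 H3 peptide complex (50 nM each). Proximity signal was measured by AlphaScreen after 20 min with beads.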
* marks the source's active call; other numbers are inactive results; ? = inconclusive; · = no result given; [ ] = dose if it differs, or a comment. Unless noted, the call rests on the fitted dose curve; in most records, active means well fitted curve in the direction sought with a large enough effect; inconclusive means small, poorly fitted or top-dose-only effect, or another doubt; inactive means no such curve, though single readings can be large; an effect the other way counts as inactive or inconclusive.

SMILES	JMJD2A Tudor	PLK1 PBD inh	HP1b chromo inh	PI5P4Ka inh	KAT2A inh	BAZ2B block
CCCCc1nc2sc3c(SCC(=O)NCc4ccco4)ncnc3c2c2c1CCC2	-32%	-12%	2%	-20	-4%	?
CCc1cccc(NC(=O)CCS(=O)(=O)c2ccc(C)cc2)c1	-5%	·	26%	·	4%	8%[57.1 µM]
Cc1ccc(CCCOC(=O)C[N+]2(C)CCOCC2)cc1	35µM*	-4%	27%	0	-8%	-20%
Cc1ccc(S(=O)(=O)NN2C(=O)/C(=C/c3cccn3C)SC2=S)cc1	·	·	·	·	3%	50µM*
CCN(c1ccc(NC(=O)COC(=O)c2ccc(C)c(S(=O)(=O)N3CCOCC3)c2)cc1)C(C)C	22µM*	-5%	?	1	·	?
Nn1cnnc1N/N=C\c1ccc(-c2ccccc2[N+](=O)[O-])o1	?	-18%	-14%	-3	-9%	?
COCCN(C(=S)Nc1c(C)cc(C)cc1C)C(C)c1cccnc1 (configuration not stated)	-1%[57.1 µM]	6µM*	?	-18	-1%	7%
Cc1ccc2oc(=O)n(CCCOc3ccc(Cl)cc3)c2c1	70%	·	121%	·	-4%	200%
O=C(O)CN1C(=O)/C(=C\c2cc(Br)ccc2OCc2ccccc2F)SC1=S	50µM*	19µM*	-11%	-9	?	56µM*
Cc1ccc(C(C)C)c(OCC(=O)N/N=C/c2cccn2C)c1	?	-4%	?	7	-30%	25µM*
CC(=O)N[C@@H]1C=C[C@@H](CC(=O)NCc2ccc(Cl)cc2)O[C@@H]1CO	·	-6%	·	2	·	·
CC(=O)Nc1ccc2c(c1)C(=Nc1ccccc1)c1ccccc1-2	35µM*	-6%	-26%[57 µM]	-2	·	·
COc1ccc(-c2csc(NNC3=NCCCCC3)n2)cc1	?	6.7µM*	?	?	-12%	?
CC(C)N1C(=S)N(Cc2ccco2)C(=O)C1CC(=O)Nc1ccccc1 (configuration not stated)	-19%	-8%	20%	-13	-7%	?
COc1cccc(C(C(=O)NC2CCCCC2)N(C(=O)CNC(=O)c2ccco2)c2cccnc2)c1 (configuration not stated)	-9%	-13%	23%	-7	-6%	1%
COc1c2ccoc2nc2c(OC)c(OC[C@H](O)C(C)(C)O)ccc12	·	·	·	·	2%[21.4 µM]	·
COc1ccc(C2NC(C(=O)O)Cc3c2[nH]c2ccccc32)cc1OC (configuration not stated)	3.2µM*	-7%	?	6	-2%	3%
COc1cc(CN2CCN(c3cccc(Cl)c3)CC2)cc(OC)c1OC	3.5µM*	-4%	?	·	-3%	50µM*
N#CC(=C1C=C(Br)C(=NO)C=C1Cl)c1cccc2ccccc12	·	-10%	·	-20	·	·
Cc1cc(NC(=O)N2CCC(CN3CCOCC3)CC2)ccc1Br	-15%	·	42%	·	11%	-2%
COc1ccc(OC)c(CNC(=O)c2[nH]c(C(F)(F)F)nc2-c2ccccc2)c1	·	-11%	·	0	·	·
CCC(C(=O)Nc1nccs1)(C(F)(F)F)C(F)(F)F	-10%	-6%	24%	·	-5%	56µM*
CSc1ccc(/C=N/N2CCN(Cc3ccc(Cl)cc3)CC2)cc1	?	-19%	-12%	2	-5%	22µM*
COc1cc(/C=N/n2c(-c3ccccc3)n[nH]c2=S)cc(OC)c1OC	5µM*	-20%	?	-6	-1%	-5%
CCOC(=O)c1ccc2[nH]c3c(c2c1)CCCC3	-54%	-1%	?	14	?	32µM*
SMILES	JMJD2A Tudor	PLK1 PBD inh	HP1b chromo inh	PI5P4Ka inh	KAT2A inh	BAZ2B block
COc1ccc(NC2c3ccccc3C(=O)N2c2ccccn2)cc1 (configuration not stated)	-35%	-4%	5%	-2	-3%	56µM*
Cc1c(S(=O)(=O)c2cccc(Cl)c2)nnn1-c1cccc(C(F)(F)F)c1	4%	·	29%	·	-6%	11%
CCOc1cc(/C=C2/C(=N)N3C(=NC2=O)SN=C3S(=O)(=O)C(C)C)ccc1OC(=O)c1ccco1	-25%	27µM*	-5%	-83*	-23%	-35%
Cc1cc(C)c(C#N)c(Cl)n1	1%	-2%	15%	14	2%	1%
Cc1ccc(NC(C)c2cc(Cl)ccc2O)cc1 (configuration not stated)	?	-16%	-29%	0	-18%	50µM*
COCC(C)NCc1cccc([N+](=O)[O-])c1 (configuration not stated)	3.2µM*	-6%	?	·	-9%	50µM*
Fc1ccc(CN2CCN(C(c3ccccc3)c3ccccc3)CC2)cc1	22µM*	-8%	?	2	-5%	50µM*
O=[N+]([O-])c1cc(Cl)ccc1NCCc1ccccn1	45µM*	-2%	?	0	-3%	10µM*
Cc1cc(/C=C2/C(=O)NN(c3ccccc3)C2=O)c(C)n1-c1ccc(O)cc1	-21%	-12%	?	-20	-2%	-6%
COCCn1c(C)cc(C(=O)COC(=O)c2cc3c(s2)CCC3)c1C	35µM*	?	?	?	-12%	40µM*
Cc1ccc2nc(SCC(=O)O)nc(C)c2c1	-13%	-3%	24%	·	-1%	14%
O=C(NCc1ccccn1)C1CCN(Cc2cccc(OCc3ccccc3)c2)CC1	3.5µM*	1%	?	9	3%	?
COc1ccc2c(c1OC)C(=O)N(c1nc(SC)n[nH]1)C2=O	-10%	-1%	33%	7	-11%	6%
O=[N+]([O-])c1ccc(Oc2ncccn2)cc1	-3%	-13%	8%	-12	·	·
C=CCc1ccc(OCCCOc2ccc(C(=O)O)cc2)c(OC)c1	-14%	-7%	7%	-1	-6%	-11%
CCOc1ccc2c(c1)[N+](C)(C)C(C)(C)C=C2C	18µM*	-7%	3%	0	-19%	-16%
COc1cc(/C=C/c2ccc3cccc([N+](=O)[O-])c3n2)ccc1OCC(=O)O	-19%	-11%	5%	-20	-25%	56µM*
O=C(NC(=S)Nc1ccc2ncccc2c1)c1ccccc1	?	0%	5%	2	-3%	?
COCCNC(=O)C1CCN(Cc2cc3ccccc3n2Cc2ccc(C)cc2)CC1	-28%	·	11%	·	2%	-19%

High-throughput results deposited in PubChem by National Center for Advancing Translational Sciences (NCATS).
